Bioassay records deposited in PubChem by several laboratories.
The list is not random: actives were taken first. Their share in the collection is about 3.6%.
Candida biofilm – kills Candida albicans biofilms. C. albicans biofilm + clotrimazole, Alamar Blue. inhibition, % at 6 µM. 0.14% of 85,000 active;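 active means inhibition above 20%; inactive means inhibition below 20%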;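 further: preformed 24 hr biofilms exposed to compound for 48 hr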
ERb coact inh – blocks coactivator binding to human estrogen receptor beta; Q92731; TR-FRET ER-beta LBD / SRC1-Cy5 peptide binding; receptor agonist-loaded with 1 µM estradiol; inhibition, % at 25.6 µM; 1.3% of 86,000 active;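 active means compounds whose percent inhibition of the receptor-coactivator binding signal exceeds about 50% in the single-dose screen, limit read from the data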
Target sequence (Q92731 whole entry, looked up, the tested form may be a part): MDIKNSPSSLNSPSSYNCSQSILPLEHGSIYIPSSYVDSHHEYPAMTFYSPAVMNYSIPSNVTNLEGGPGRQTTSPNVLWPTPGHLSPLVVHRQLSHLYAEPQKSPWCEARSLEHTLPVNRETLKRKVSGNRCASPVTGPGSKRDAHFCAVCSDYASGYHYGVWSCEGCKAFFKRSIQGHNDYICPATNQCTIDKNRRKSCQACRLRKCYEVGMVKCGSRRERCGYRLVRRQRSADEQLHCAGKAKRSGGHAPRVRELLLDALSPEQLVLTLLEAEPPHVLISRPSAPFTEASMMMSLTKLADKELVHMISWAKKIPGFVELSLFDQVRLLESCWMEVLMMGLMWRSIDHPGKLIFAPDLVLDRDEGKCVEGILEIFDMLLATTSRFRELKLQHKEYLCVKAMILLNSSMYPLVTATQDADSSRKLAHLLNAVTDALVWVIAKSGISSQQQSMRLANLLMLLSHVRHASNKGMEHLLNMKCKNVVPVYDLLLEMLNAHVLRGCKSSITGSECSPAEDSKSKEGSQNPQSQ
ERa coact pot – enhances coactivator binding to human estrogen receptor alpha. P03372. TR-FRET ERalpha-LBD/SRC-Cy5 coactivator binding, 2 h; 100 = basal binding, no effect. coactivator binding (% of control), % at 25.6 µM. 1.3% of 86,000 active. AID 639; in the data active means activity above about 200%;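 further: binding measured in presence of low estradiol as agonist stimulus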
Smad3 FoxH1 inh – inhibitors of human Smad3 transcription factor binding; 0.29% of 88,000 active; AID 630; inhibition, % at 25 µM; TR-FRET Smad3/Dy647-FoxH1 peptide binding, europium anti-His; P84022;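 active means compounds that reduce the energy-transfer binding signal between the protein and its labelled peptide by more than half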
ERa SRC1 inh – blocks coactivator binding to human estrogen receptor alpha. 1.7% of 86,000 active. AID 629. TR-FRET ER-alpha LBD / SRC-1 peptide, estradiol-bound. P03372. inhibition, % at 25.6 µM; in the data active means inhibition above about 50%
A number is an active result; n = inactive; x = not tested or not shown; [ ] = remark or other dose.

SMILES	Candida biofilm	ERb coact inh	ERa coact pot	Smad3 FoxH1 inh	ERa SRC1 inh
CCCc1nc2sc3ccccc3c(=O)c2c(=O)n1Cc1ccco1	n	64	n	n	70[fluorescence artefact?]
CSc1cc(-c2ccc(Cl)cc2)n(Cc2ccccc2)c(=O)c1C#N	n	n	n	n	54[fluorescence artefact?]
Cc1cc(NC(=O)c2ccccc2F)n(-c2nc3ccccc3[nH]2)n1	n	52[fluorescence artefact?]	n	n	53[fluorescence artefact?]
O=C(OCc1nnc(-c2ccccc2)o1)c1ccc(S(=O)(=O)NCc2ccco2)cc1	n	n	n	n	53.4[fluorescence artefact?]
CC(C(=O)Nc1ccc2c(c1)OCO2)N(c1ccc(Cl)cc1)S(C)(=O)=O (centres undefined)	n	n	n	n	n
COc1ccc(CCNC(=O)c2c(O)c3c([nH]c2=O)CCCC3)cc1	n	n	n	n	n
Cc1nc2cccc(C)n2c(=O)c1Cl	n	n	n	n	n
O=C(NCC1CCS(=O)(=O)C1)Oc1ccccc1 (centres undefined)	n	n	n	n	n
COc1ccc(C(C)(C)C)cc1NC(=O)Nc1ccc2c(c1)OCO2	n	n	n	n	n
CCOC(=O)Cn1c(-c2nonc2NC(=O)c2ccccc2F)nc2ccccc21	n	n	322	n	n
O=C(Nc1nc(-c2ccncc2)cs1)c1ccco1	n	n	n	n	98.0[fluorescence artefact?]
Cc1cccc(CSc2nc3c(cc2C#N)CCC3)c1	n	68[fluorescence artefact?]	n	58[fluorescence artefact?]	n
CC12C=CC3(CN(Cc4ccccc4)C(=O)C3C1C(=O)NC1CC1)O2 (centres undefined)	n	n	n	n	n
O=c1nc2s/c(=C\c3ccco3)c(=O)n2nc1Cc1ccc(F)cc1	n	88	n	n	96[fluorescence artefact?]
CCOC(=O)c1c(C)oc2c1c(C(c1cccnc1)N1CCCCC1)c(O)c1ccccc12 (centres undefined)	n	67	n	74	68
COc1ccc(NC(=O)c2cc(CN3C(=O)c4ccccc4C3=O)ccc2OC)cn1	n	n	n	n	82.6[fluorescence artefact?]
CCCc1nc(Nc2nc3ccccc3o2)nc(C)c1C(=O)OCC	n	n	n	n	n
NC(=O)C1(N2CCCCC2)CCN(c2nc(-c3ccc(Br)cc3)cs2)CC1	n	n	n	n	71
C=CCn1c(=O)/c(=C/c2ccc(C)o2)s/c1=C(/C#N)C(=O)c1ccccc1	n	n	n	n	n
CCOC(=O)c1sc(NC(=O)c2ccco2)nc1-c1ccccc1	n	n	271[fluorescence artefact?]	n	n
CC(C)Cc1nnc(NC(=O)CCC(=O)N2CCN(c3ccccn3)CC2)s1	n	n	n	n	n
Cn1c(=O)c2[nH]c(N=NN3CCN(CCO)CC3)nc2n(C)c1=O	x	x	x	n	x
CCSc1cnn(-c2ccccc2)c(=O)c1SCC	n	n	n	n	n
Cc1c(C(=O)Nc2ccc3c(c2)OCO3)sc2ncn(CC(=O)N3CC(C)CC(C)C3)c(=O)c12 (centres undefined)	n	n	n	n	n
CCCCCc1nnc(NC(=O)Cc2cccs2)s1	n	82.0	n	n	94.2[fluorescence artefact?]
SMILES	Candida biofilm	ERb coact inh	ERa coact pot	Smad3 FoxH1 inh	ERa SRC1 inh
CCN(CC)c1ccc(/C=c2/sc3nnc(-c4ccccc4C)n3c2=O)cc1	n	n	413[fluorescence artefact?]	n	n
CCCCn1c2nc3ccccc3nc2c2c(=N)oc(C)nc21	n	n	314.4[fluorescence artefact?]	n	n
COC(=O)c1ccc(CSc2nc(C)nc3sc(C)c(C)c23)o1	n	n	n	n	55.4
O=C(NCCN1CCCC1)c1ccc(Cn2c(=S)[nH]c3cc4c(cc3c2=O)OCO4)cc1	n	n	n	n	70[fluorescence artefact?]
Nc1[nH]n(-c2ccccc2)c(=O)c1N=Nc1ccccc1[N+](=O)[O-]	n	52	n	n	88[fluorescence artefact?]
c1ccc2[nH]c(CSc3ncnc4c3oc3ccccc34)nc2c1	n	n	n	n	n
Cc1ccc(C)c(N2CCN(C(=O)c3ccc4nc(-c5ccco5)c(-c5ccco5)nc4c3)CC2)c1	n	n	n	n	n
CN(C)Cc1c(O)ccc2[nH]cnc12	n	n	n	n	n
NS(=O)(=O)c1ccc(NCc2nc3ccccc3[nH]2)cc1	x	x	x	n	x
CCOc1ccc2nc(NC(=O)CSc3ccc(Cl)cc3)sc2c1	n	n	n	n	n
CCOC(=O)N1CCC(NC(=O)C(NC(=O)C2CCC(C)CC2)C(C)CC)CC1 (centres undefined)	n	n	n	n	n
COc1ccc(CC(=O)Nc2cccc(-c3nnc(-c4ccccc4)o3)c2)cc1OC	n	n	n	n	n
Cc1ccc2[nH]c3c(=O)n(CCC4=CCCCC4)cnc3c2c1	n	n	335.2[fluorescence artefact?]	n	n
Cn1c(CNC(=O)c2ccc(Cl)cc2)nnc1SCC(=O)Nc1sc2c(c1C#N)CCCC2	n	n	250	n	n
CCOC(=O)C1=C(O)/C(=C\c2ccc(CNC(=O)C(=O)Nc3ccccc3)o2)N=C1C	n	72	n	n	81
Cc1ccc2c(COC(=O)c3n[nH]c4ccccc34)cc(=O)oc2c1	n	n	200	n	n
O=C(Cc1cccs1)Nc1ccon1	n	n	n	n	n
O=S(=O)(Nc1nc2ccccc2nc1Nc1ccc2c(c1)OCCO2)c1cccs1	n	71.5[fluorescence artefact?]	n	n	69.8[fluorescence artefact?]
CS(=O)(=O)N(CC(=O)O)Cc1ccccc1	x	x	x	n	x
CCOC(=O)c1c(C)[nH]c(C(=O)CSc2nnnn2-c2ccccc2)c1C	n	58[fluorescence artefact?]	205[fluorescence artefact?]	n	58[fluorescence artefact?]
COc1ccc(N(CC(=O)Nc2ccc3c(c2)OCCO3)S(=O)(=O)c2c(C)noc2C)cc1	n	98.6[fluorescence artefact?]	n	n	n
CSCC[C@H](NC(=O)NCc1ccc(F)cc1)C(=O)O	n	n	n	n	n
COc1ccc(NC(=O)c2cc(=O)c3ccccc3o2)cn1	n	n	n	n	n
C=C(C)CSc1nc2c(c(=O)[nH]c(=O)n2C)n1CCC(C)C	n	n	n	n	n
CCn1c(=O)c2c3c(sc2n2c(=S)[nH]nc12)CCC3	n	n	n	n	n
SMILES	Candida biofilm	ERb coact inh	ERa coact pot	Smad3 FoxH1 inh	ERa SRC1 inh
O=C(CCn1cccc1)NCc1ccc(Cl)cc1	n	n	n	n	n
CCC(=O)Nc1sc2c(c1C#N)CCCCC2	n	n	n	n	n
COc1ccc(-c2cc(C#N)nc(N3CCNCC3)n2)cc1	n	n	305[fluorescence artefact?]	n	n
O=C(CSCc1ccc(Cl)cc1)NCC1CCCO1 (centres undefined)	n	n	n	n	n
CCN1CCN(C(=O)c2oc(=O)c3ccccc3c2-c2ccc(C)cc2)CC1	n	n	n	n	n
CCc1ccc2c(COC(=O)c3n[nH]c4ccccc34)cc(=O)oc2c1	x	n	n	n	n
CCOC(=O)N1CCN(c2c(NCCCOC(C)C)c(=O)c2=O)CC1	n	n	213.4	n	n
O=C(CCCn1c(=S)[nH]c2cc3c(cc2c1=O)OCO3)N1CCN(c2ccc(Cl)cc2)CC1	n	n	n	n	66
Cc1ccccc1NC(=O)Cn1cnc2c(oc3ccccc32)c1=O	n	n	n	n	n
COC(=O)c1cc(OC)c(OC)cc1NC(=O)c1c(-c2ccccc2Cl)noc1C	n	n	n	n	n
CCNc1ccc(Br)cc(C(=O)/C=C/c2ccc(Cl)cc2Cl)c1=O	n	75.9[fluorescence artefact?]	n	n	84.5[fluorescence artefact?]
O=S(=O)(Nc1ncnc2sc3c(c12)CCC3)c1ccc(Cl)s1	n	n	n	n	n
COc1ccc(OCCCC(=O)NC(C)c2ccccc2)cc1 (centres undefined)	n	n	n	n	n
